Compound activity (PubChem)
ELG1 repair inh: ELG1-dependent DNA repair inhibition; actives 2.3% (n = 330,000); Potency, µM (top dose mostly 46.1 µM), inactives show at the highest dose activity change, negative = inhibition, actives largely listed as inhibitors; HEK293T ELG1-luciferase reporter, luminescence, 16 h; DNA damage induced by 5-fluorouridine; also: potency is read from the fitted curve at half-maximal effect; nearly all actives have a fitted effect of over 55% in size
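5-Fluorouridine DNA damage + compound/DMSO, 2,000 cells/well, 16 h, 37 °C/5% CO2. ONE-Glo, 30 min RT, luminescence. Readout = decrease in reporter signal.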
Giardia kill: Giardia lamblia killing. activity change, % at 7.66 µM, hits read low. Giardia lamblia trophozoite viability. actives 0.15% (n = 340,000); in the data active = activity change below about -80%; inconclusive = between about -30% and that limit;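 also: parasites exposed to compound for two days anaerobically before the ATP read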
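Giardia lamblia trophozoites (100 cells/well) were incubated with compounds for 48 h at 37 deg C under anaerobic conditions. Viability was read as ATP content by one-step luminescence after 15-30 min at room temperature.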
Sfp PPTase inh: Sfp phosphopantetheinyl transferase inhibition | Q9F4F7 | Potency, µM, inactives show largest response in the series, negative = inhibition, usual class: inhibitors | actives 3.5% (n = 310,000) | Biochemical Sfp PPTase activity, qHTS;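 also: the enzyme is Sfp with the accession as filed and its product quenches rhodamine fluorescence; potency is read from the fitted curve at half-maximal effect; 0% = enzyme reaction without inhibitor and -100% = no enzyme wells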
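After 15 min at room temperature with compound, 15 nM Sfp received 5 uM rhodamine-CoA plus 12.5 uM BHQ-2-ybbR (50 mM Hepes pH 7.6, 10 mM MgCl2). Rate came from the fluorescence difference over 30 min, ex 525/em 598 nm.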
FBPA coupling cs: counter-screen for Giardia aldolase inhibitors: coupling enzyme system; activity change, negative = inhibition, % at 58.2 µM, hits read low; coupling enzyme system counterscreen, AmpLite Red fluorescence; AID 2472; actives 0.67% (n = 290,000); in the data active = activity change below about -30%
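Counterscreen of the coupled detection system alone, without aldolase: glyceraldehyde-3-phosphate coupling enzymes plus AmpLite Red readout. Compounds at 57.5 uM final, 10 min RT preincubation, 20 min RT reaction, fluorescence 525/598 nm.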
Starred values were filed as active, the others as inactive; ? = inconclusive; . = no result shown. Sampled rows, rich in hits. Any-hit rate of the full collection: about 5.5%. Unless noted, calls follow the shape of the dose curve; as a rule, active = well fitted curve in the direction sought with a large enough effect; inconclusive = small, poorly fitted or top-dose-only effect, or another doubt; inactive = no such curve, though single readings can be large; an effect the other way counts as inactive or inconclusive. Unless noted, % is scaled to controls: 0 for no effect and ±100 for the full control effect.

SMILES | ELG1 repair inh | Giardia kill | Sfp PPTase inh | FBPA coupling cs
CCOc1ccccc1NC(=O)COc1ccc2ccc(=O)oc2c1 | -5.5% | -5.3 | 16.1% | -2.2
CC1(C)Cc2c(sc(NC(=O)C(=O)NCCCN3CCOCC3)c2C#N)CO1 | 11.4% | -7.8 | 15.8µM* | .
O=C(CSc1nc2[nH]ncc2c(=O)[nH]1)Nc1cccc(Cl)c1 | 25.3% | -5.8 | . | .
CN(Cc1ccccc1)C(=O)c1ccc(NC(=O)C2CCCN(C(=O)OC(C)(C)C)C2)cc1 (stereo not given) | 20.6µM* | 14.2 | . | .
COc1ccc(C2NCCc3c2[nH]c2ccccc32)cc1CSc1nc2ccccc2s1 (stereo not given) | ? | 16.9 | 44.7µM* | -2.4
CCOc1ccccc1NC(=O)C(NCCN(C)C)c1ccccc1 (stereo not given) | -4.9% | 6.2 | 79.4µM* | 2.3
Cc1cc(C)nc(SCC(=O)NC2=NN=C(c3ccc(Br)cc3)CS2)n1 | ? | -18.5 | 39.8µM* | -2.1
O=S(=O)(c1cccc2cnccc12)N1CCCNCC1 | 10.3µM* | 16.2 | -6.0% | 1.1
Cc1cc(C2=NNC(=Nc3ccc(S(=O)(=O)N4CCOCC4)cc3)SC2)c(C)n1C | 0.0% | 4.6 | 12.6µM* | -3.1
NC(=O)C1CCN(c2nc(-c3ccccc3C(F)(F)F)cs2)CC1 | ? | 23.4 | . | .
COc1ccc(OC)c(-c2c3c([nH]c(=S)c2C#N)CCCC3)c1 | -10.2% | -22.8 | 22.4µM* | -2.3
Fc1ccc(C2c3cccn3CCN2C(=S)Nc2cccc(F)c2)cc1 (stereo not given) | ? | -26.7 | 20.6% | -4.4
CC(Oc1ccccc1)C(=O)Nc1nnc(S(=O)(=O)N2CCCCC2)s1 (stereo not given) | 15.0% | -83.5* | 26.9% | 8.0
Cc1cccc2cc(C(c3nnnn3C(C)(C)C)N3CCN(C(=O)c4ccco4)CC3)c(=O)[nH]c12 (stereo not given) | 0.5% | 0.8 | 56.2µM* | 0.9
